The subject of assay [1] is PRMT1 (protein arginine N-methyltransferase 1). The assay can be described thus: PRMT1 binders on small-molecule microarrays, primary screen, biochemical, small-molecule microarray, 635 nm fluorescence (AID 1088).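 Also: binding of Prmt1 protein to compounds spotted on small-molecule microarray slides.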 To be noted: small-molecule microarray binding, higher = more signal.
Assay [2] is described as follows: yeast growth modulation, basal conditions, primary screen, YJM789 clinical isolate, OD600, 24 h (AID 1089).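 Also: growth of clinical yeast isolate S. cerevisiae YJM 789 seeded 1000 cells per well; test concentration not given here.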 The conditions noted are these: S. cerevisiae YJM789 growth, higher = more signal, called active from +8 up or from −8 down.
Assay [3] is described as follows: fission yeast growth modulation, primary screen, strain 972, OD600, 24 h, no modulator (AID 1090).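 Also: basal condition with compound alone and no growth modifier present; test concentration not given here.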 To be noted: S. pombe 972 growth, higher = more signal, called active from +8 up or from −8 down.
The nature of assay [4]: S. cerevisiae growth modulation with rapamycin, primary screen, strain BY4716, OD600, 96 h (AID 1091). Also: test concentration not given here. The conditions noted are these: higher = more signal, called active from +8 up or from −8 down.
Assay [5] concerns the target Torsin-1A-interacting protein 2 (Homo sapiens) (UniProt Q8NFQ8). The assay can be described thus: LULL1 binders on small-molecule microarray, primary screen, cell lysate, human LULL1 lysate, 635/667 nm fluorescence (AID 1092).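 Also: probe is lysate of COS7 cells overexpressing human LULL1; score merges per-feature 667 nm fluorescence with signal-to-noise.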 The conditions noted are these: hLULL1 lysate binding, 635 nm fluorescence, higher = more signal.
Assay [6] is described as follows: E. coli growth modulation, two-sided OD650, primary screen, E. coli filamentation project, strain DRC41, 24 h (AID 1093).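 Also: MC1000 strain lacking acrAB efflux and sulA so SOS filamentation is blocked; test concentration not given here.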 To be noted: OD650, 24 h, higher = more signal, called active from +8 up or from −8 down.
The nature of assay [7]: small-molecule microarray binders of probe aLefty2, primary screen, biochemical, biotinylated probe, 635/667 nm fluorescence (AID 1094).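 Also: score merges spot fluorescence near 667 nm with spot signal-to-noise ratio.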 The conditions noted are these: higher = more signal.
Assay [8] relates to Noggin (protein binding on small-molecule microarray). The assay can be described thus: Noggin binders on small-molecule microarray, primary screen, biochemical, 635/667 nm fluorescence (AID 1095).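 Also: score merges 667 nm feature fluorescence with signal to noise over triplicate slides.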 To be noted: 635 nm fluorescence, higher = more signal.
In assay [9] the target is Neurogenic locus notch homolog protein 3 (Homo sapiens) (UniProt Q9UM47). The assay can be described thus: NOTCH3 binders on small-molecule microarray, primary screen, biochemical, 635/667 nm fluorescence (AID 1096). The conditions noted are these: NOTCH3 binding, 635 nm fluorescence, higher = more signal.
Assay [10] in a line: small-molecule microarray binders of probe aEGFR, primary screen, biochemical, biotinylated probe, 635/667 nm fluorescence (AID 1097).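 Also: probe is a biotinylated anti-EGFR antibody binding compounds printed on slides; score combines fluorescence near 667 nm and signal to noise of each spot.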 The conditions noted are these: higher = more signal.
In assay [11] the test system is Plasmodium falciparum Sir2 (PF13_0152, Sir2A). The assay can be described thus: pfSir2 binders on small-molecule microarrays, primary screen, biochemical, small-molecule microarray, 635 nm fluorescence (AID 1098).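 Also: score merges spot fluorescence intensity with its signal-to-noise ratio.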 To be noted: small-molecule microarray binding, fluorescence 635 nm; higher = more signal.
Assay [12] can be described thus: small-molecule microarray binders of probe aDKK1, primary screen, biochemical, biotinylated probe, 635/667 nm fluorescence (AID 1099).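 Also: score merges 667nm spot fluorescence with signal to noise across triplicate slides; reference of the scale not given here.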 The conditions noted are these: higher = more signal.
Assay [13] in a line: small-molecule microarray binders of probe aCHRDL2, primary screen, biochemical, biotinylated probe, 635/667 nm fluorescence (AID 1100). To be noted: higher = more signal.
Assay [14] can be described thus: splicing luciferase reporter signal modulators, primary screen, spliceosome inhibition project, cell-based, HEK293, splice +/- reporter (AID 1101).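 Also: HEK293 cells carrying a splicing-competent luciferase reporter gene; test concentration not given here.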 The conditions noted are these: luminescence, 24 h, higher = more signal, called active from +8 up or from −8 down. (In a reporter assay the amount or activity of a reporter protein is the signal.)
Assay [15] has as its target Fibroblast growth factor 10 (Homo sapiens) (UniProt O15520). The assay can be described thus: FGF10 binders on small-molecule microarrays, primary screen, biochemical, small-molecule microarray, 635 nm fluorescence (AID 1102). The conditions noted are these: FGF10 binding, fluorescence 635 nm, higher = more signal.
The subject of assay [16] is glycogen synthase kinase-3 (GSK3A per assay name; protocol says GSK3B). The assay can be described thus: GSK3 binders on small-molecule microarrays, primary screen, biochemical, small-molecule microarray, 635 nm fluorescence, GSK3A (AID 1103). Also: the record names both GSK3A and GSK3B. To be noted: small-molecule microarray binding, fluorescence 635 nm; higher = more signal.
Assay [17] concerns the target Epidermal growth factor receptor (Homo sapiens) (UniProt P00533). The assay can be described thus: EGFR binders on small-molecule microarrays, primary screen, biochemical, small-molecule microarray, 635 nm fluorescence (AID 1104).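 Also: score merges 667 nm emission intensity with spot signal to noise over triplicate slides.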 To be noted: EGFR binding, higher = more signal.
Assay [18] deals with Follistatin-related protein 3 (Homo sapiens) (UniProt O95633). The assay can be described thus: FSTL3 binders on small-molecule microarrays, primary screen, biochemical, small-molecule microarray, 635 nm fluorescence (AID 1105).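 Also: score merges emission near 667 nm and signal to noise per printed spot across three slides.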 To be noted: FSTL3 binding, higher = more signal.
The target of assay [19] is Dickkopf-related protein 1 (Homo sapiens) (UniProt O94907). The assay can be described thus: DKK1 binders on small-molecule microarrays, primary screen, biochemical, small-molecule microarray, 635 nm fluorescence scan (AID 1106).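 Also: score merges emission near 667 nm with signal to noise over three replicate slides.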 The conditions noted are these: DKK1 binding, higher = more signal.
Assay [20] has as its system Inhibin beta A chain (activin A). The assay can be described thus: INHBA (activin A) binders on microarrays, primary screen, biochemical, small-molecule microarray, 635 nm fluorescence scan (AID 1107).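 Also: mouse activin A protein probed at 4.33 µg/mL on printed slides; score merges bound-protein fluorescence near 667 nm with spot signal-to-noise.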 The conditions noted are these: small-molecule microarray binding, higher = more signal.

Consider nine molecules from PubChem BioAssay.

Molecules are shown by their SMILES. Calls of active or inactive are those of the source.

Chain of Neurogenic locus notch homolog protein 3 (Homo sapiens) (Q9UM47 whole entry, looked up): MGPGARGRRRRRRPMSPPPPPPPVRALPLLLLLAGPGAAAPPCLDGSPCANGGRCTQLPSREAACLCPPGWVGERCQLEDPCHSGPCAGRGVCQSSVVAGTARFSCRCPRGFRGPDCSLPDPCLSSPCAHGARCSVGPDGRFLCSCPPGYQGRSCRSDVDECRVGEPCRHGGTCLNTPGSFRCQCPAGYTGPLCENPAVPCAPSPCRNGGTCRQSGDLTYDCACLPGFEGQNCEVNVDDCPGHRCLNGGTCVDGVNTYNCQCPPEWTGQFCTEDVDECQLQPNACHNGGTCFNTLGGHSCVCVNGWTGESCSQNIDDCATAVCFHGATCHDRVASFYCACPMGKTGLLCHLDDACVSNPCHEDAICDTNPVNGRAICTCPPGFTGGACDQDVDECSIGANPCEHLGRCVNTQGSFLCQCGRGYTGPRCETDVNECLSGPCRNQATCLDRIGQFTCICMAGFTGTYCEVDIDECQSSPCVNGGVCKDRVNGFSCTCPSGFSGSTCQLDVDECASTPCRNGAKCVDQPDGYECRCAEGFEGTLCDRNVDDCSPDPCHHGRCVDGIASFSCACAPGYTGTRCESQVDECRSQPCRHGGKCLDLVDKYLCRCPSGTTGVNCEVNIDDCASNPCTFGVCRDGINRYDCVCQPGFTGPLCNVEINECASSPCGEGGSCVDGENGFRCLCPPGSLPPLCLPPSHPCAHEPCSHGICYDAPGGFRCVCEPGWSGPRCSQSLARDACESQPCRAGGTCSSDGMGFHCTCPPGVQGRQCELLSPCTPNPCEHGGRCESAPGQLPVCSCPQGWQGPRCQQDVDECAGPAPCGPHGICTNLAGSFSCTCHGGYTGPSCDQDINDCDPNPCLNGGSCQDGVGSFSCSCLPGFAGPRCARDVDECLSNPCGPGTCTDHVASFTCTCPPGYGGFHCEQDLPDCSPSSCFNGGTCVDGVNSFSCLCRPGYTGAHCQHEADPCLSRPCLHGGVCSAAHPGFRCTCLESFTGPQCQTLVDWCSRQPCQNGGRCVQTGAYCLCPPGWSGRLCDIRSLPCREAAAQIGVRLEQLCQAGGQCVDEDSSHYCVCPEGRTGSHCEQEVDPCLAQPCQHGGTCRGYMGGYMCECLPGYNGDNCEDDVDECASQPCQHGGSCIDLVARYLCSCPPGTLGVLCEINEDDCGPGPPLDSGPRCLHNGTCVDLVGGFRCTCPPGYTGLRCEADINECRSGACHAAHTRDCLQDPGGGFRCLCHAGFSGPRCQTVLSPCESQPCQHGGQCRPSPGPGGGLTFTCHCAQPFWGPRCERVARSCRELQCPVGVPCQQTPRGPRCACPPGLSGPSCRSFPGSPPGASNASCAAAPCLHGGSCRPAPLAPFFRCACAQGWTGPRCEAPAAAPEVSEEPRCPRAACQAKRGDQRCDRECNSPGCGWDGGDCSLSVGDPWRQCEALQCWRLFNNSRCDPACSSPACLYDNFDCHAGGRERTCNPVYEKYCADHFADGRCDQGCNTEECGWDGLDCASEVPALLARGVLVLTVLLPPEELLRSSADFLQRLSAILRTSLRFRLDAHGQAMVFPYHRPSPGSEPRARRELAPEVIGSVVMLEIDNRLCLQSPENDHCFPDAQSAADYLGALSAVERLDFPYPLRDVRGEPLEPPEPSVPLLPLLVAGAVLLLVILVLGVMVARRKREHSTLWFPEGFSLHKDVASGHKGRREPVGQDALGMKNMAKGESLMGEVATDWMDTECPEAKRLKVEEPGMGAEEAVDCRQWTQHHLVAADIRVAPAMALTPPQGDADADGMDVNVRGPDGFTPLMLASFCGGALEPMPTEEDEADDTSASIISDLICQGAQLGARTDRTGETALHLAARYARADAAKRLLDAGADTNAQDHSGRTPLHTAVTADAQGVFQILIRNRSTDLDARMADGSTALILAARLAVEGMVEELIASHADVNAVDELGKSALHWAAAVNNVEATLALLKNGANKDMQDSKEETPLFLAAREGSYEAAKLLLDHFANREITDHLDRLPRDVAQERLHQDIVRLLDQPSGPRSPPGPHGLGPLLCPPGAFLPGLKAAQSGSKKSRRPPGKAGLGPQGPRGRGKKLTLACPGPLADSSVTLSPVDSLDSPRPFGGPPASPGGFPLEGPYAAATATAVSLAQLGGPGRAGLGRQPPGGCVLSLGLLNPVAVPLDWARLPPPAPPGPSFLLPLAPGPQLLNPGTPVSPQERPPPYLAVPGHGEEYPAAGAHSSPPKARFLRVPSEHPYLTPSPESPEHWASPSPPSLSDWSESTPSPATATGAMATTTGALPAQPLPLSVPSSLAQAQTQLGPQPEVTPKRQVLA
Chain of Dickkopf-related protein 1 (Homo sapiens) (O94907 whole entry, looked up): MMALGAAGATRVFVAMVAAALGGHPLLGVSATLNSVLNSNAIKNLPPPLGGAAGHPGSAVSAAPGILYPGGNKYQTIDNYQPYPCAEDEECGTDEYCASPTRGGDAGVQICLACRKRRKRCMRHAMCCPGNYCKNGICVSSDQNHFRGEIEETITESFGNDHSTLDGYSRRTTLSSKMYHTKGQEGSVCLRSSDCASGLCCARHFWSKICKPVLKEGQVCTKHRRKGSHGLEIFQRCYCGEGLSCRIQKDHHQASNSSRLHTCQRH
Chain of Torsin-1A-interacting protein 2 (Homo sapiens) (Q8NFQ8 whole entry, looked up): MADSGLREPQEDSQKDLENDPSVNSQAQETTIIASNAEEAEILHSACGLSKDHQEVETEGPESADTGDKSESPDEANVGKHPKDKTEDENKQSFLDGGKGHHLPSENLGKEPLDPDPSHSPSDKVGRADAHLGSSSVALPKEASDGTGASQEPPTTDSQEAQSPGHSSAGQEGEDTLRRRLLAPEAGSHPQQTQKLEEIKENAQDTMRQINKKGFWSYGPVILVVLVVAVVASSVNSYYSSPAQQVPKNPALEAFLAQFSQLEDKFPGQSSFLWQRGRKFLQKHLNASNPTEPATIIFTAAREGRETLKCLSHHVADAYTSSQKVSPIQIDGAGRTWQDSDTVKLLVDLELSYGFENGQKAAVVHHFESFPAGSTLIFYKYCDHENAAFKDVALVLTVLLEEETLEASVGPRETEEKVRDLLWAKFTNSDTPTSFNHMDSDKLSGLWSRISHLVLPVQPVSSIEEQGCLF
Chain of Epidermal growth factor receptor (Homo sapiens) (P00533 whole entry, looked up): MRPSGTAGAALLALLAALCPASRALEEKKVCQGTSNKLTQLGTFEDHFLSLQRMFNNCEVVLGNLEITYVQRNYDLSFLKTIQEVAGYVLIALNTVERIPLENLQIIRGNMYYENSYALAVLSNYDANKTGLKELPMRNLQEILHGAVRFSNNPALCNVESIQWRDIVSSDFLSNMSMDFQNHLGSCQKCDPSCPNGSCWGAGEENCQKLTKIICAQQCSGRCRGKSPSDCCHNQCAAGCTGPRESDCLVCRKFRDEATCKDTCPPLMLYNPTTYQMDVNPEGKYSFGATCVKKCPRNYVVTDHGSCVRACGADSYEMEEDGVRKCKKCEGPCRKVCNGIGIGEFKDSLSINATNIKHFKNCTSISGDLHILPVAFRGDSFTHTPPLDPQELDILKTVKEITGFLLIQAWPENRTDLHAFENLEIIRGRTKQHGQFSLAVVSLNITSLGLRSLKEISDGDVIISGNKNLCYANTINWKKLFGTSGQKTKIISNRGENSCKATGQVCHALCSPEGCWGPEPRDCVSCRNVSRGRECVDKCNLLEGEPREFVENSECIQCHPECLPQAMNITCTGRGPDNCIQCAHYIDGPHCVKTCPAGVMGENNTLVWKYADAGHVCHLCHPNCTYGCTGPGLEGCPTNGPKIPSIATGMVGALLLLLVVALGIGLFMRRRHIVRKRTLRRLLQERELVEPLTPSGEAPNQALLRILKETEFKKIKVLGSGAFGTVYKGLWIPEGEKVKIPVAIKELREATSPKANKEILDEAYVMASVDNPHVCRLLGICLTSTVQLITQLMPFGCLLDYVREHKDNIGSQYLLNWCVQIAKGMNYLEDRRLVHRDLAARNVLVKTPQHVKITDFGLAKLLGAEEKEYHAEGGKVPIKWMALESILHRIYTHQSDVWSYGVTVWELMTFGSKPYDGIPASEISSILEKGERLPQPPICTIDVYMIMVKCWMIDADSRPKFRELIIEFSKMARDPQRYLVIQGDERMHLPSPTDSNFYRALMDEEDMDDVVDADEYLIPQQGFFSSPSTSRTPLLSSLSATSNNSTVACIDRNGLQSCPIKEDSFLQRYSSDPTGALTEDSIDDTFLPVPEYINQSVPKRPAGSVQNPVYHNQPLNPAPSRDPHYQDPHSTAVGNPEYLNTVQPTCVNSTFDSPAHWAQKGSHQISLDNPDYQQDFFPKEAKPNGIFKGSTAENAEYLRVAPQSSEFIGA
Chain of Follistatin-related protein 3 (Homo sapiens) (O95633 whole entry, looked up): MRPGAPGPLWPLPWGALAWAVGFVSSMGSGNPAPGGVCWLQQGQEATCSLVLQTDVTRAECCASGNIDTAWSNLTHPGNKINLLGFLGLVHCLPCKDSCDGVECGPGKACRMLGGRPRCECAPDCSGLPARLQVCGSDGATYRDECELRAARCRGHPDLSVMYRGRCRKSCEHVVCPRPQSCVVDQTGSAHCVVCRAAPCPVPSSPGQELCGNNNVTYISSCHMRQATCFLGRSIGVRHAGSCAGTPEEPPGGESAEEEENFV
Chain of Fibroblast growth factor 10 (Homo sapiens) (O15520 whole entry, looked up): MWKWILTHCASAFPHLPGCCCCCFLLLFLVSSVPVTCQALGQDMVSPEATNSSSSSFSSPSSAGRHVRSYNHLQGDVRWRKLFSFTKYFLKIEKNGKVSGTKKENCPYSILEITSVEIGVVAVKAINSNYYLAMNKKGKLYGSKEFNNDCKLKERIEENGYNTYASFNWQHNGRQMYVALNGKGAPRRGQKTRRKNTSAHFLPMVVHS

For `COc1cccc([C@H]2Oc3ccc(OC)cc3C(=NO[C@@H](C)c3cn([C@H](CO)Cc4ccccc4)nn3)[C@@H]2O)c1`, the composite z-score in [1] is 0.0733; in [5], -0.123; in assay [7], -0.21; in [8] it was -0.335; in assay [9], -0.367; in assay [10], -0.18. In addition, the composite z-score in assay [11] is 0.482; in assay [12], -0.268; in assay [13], -0.303; in assay [15] it was 0.167; in [16] it was -0.58; in [17] it was -0.0558. The composite z-score in assay [18] is -0.201; in [19], 0.113; in [20], 0.176. Moreover, the z-score is 0.401 (inactive) in assay [2]; 0.0329 (inactive) in assay [3]; 0.0485 (inactive) in assay [4]; -0.486 (inactive) in [6]; -0.0241 (inactive) in assay [14].

With `CON=C[C@@H](NS(=O)(=O)c1ccc(C)cc1)[C@H](C)C=CCC(=O)OC`, the composite z-score in assay [1] was -0.327; in assay [5], -0.312; in assay [7], -0.138; in assay [8], 0.26; in assay [9], -0.0877; in [10], -0.289. Moreover, the composite z-score was 0.571 in [11]; -0.26 in [12]; -0.447 in assay [13]; 0.0529 in assay [15]; -0.435 in [16]; 0.314 in [17]. Moreover, the figures for the composite z-score in assay [18], in assay [19] and in assay [20] were 0.224, 0.611 and 1.33, respectively. Moreover, the z-score in assay [2] was 0.903 (inactive); in assay [3], 0.435 (inactive); in assay [4], 0.719 (inactive); in assay [6], 0.306 (inactive); in assay [14] it was -0.114 (inactive).

`CC(=O)OC[C@H]1O[C@H](C#Cc2ccccc2)C=C[C@@H]1OC(C)=O`: the composite z-score in assay [1] was 0.48; in [5] it was 0.496; in [7], -0.0836; in [8], 0.653; in assay [9], 0.812; in assay [10], -0.0953. The composite z-score in assay [11] is 1.27; in assay [12] it was -0.0406; in [13], -0.219; in [15], 0.338; in assay [16], 0.163; in assay [17] it was 0.0278. Also, the values for the composite z-score in assay [18], in [19] and in [20] were 0.59, 0.57 and 0.58, respectively. For the same molecule, the z-score in [2] is 0.444 (inactive); in [3], -2.17 (inactive); in [4], -0.747 (inactive); in assay [6], 0.875 (inactive); in assay [14] it was -1.92 (inactive).

With `C=CC[C@@H]1C=C[C@H](ON=C[C@@H](C)[C@H](OCc2ccccc2)C(C)C)[C@@H](CO)O1`, the composite z-score in [1] was 0.261; in assay [5], 0.602; in [7], -0.228; in assay [8], -0.244; in assay [9] it was -0.0585; in assay [10] it was -0.146. The composite z-score was 1.07 in [11]; -0.5 in assay [12]; -0.353 in assay [13]; -0.483 in assay [15]; -0.363 in assay [16]; -0.852 in assay [17]. Besides, the composite z-score in assay [18] is -0.568; in assay [19], -0.189; in assay [20], -0.291. Further, the z-score in assay [2] is -1.46 (inactive); in assay [3], -3.98 (inactive); in assay [4], -0.515 (inactive); in assay [6], 0.15 (inactive); in assay [14], 0.305 (inactive).

In the case of `CC(=O)OC[C@H]1O[C@H](CCON=C2[C@H]3CCn4c(=O)n(-c5ccccc5)c(=O)n4[C@H]3[C@H](O)[C@@H]3O[C@H]23)C=C[C@@H]1OC(C)=O`, the composite z-score was 0.156 in assay [1]; 0.77 in [5]; -0.25 in [7]; 1.43 in [8]; 0.587 in [9]; 0.0488 in assay [10]. Also, the composite z-score in assay [11] was 0.0057; in assay [12], -0.149; in assay [13], -0.442; in assay [15], 0.527; in [16] it was 0.494; in assay [17] it was 0.432. Also, the composite z-score in [18] is 0.446; in [19], 0.404; in [20], -0.636. For the same molecule, the z-score in [2] was -0.111 (inactive); in assay [3], 0.127 (inactive); in assay [4], 0.49 (inactive); in [6], 0.93 (inactive); in assay [14] it was 0.838 (inactive).

Consider `C[C@@H](c1ccccc1)N1C(=O)[C@H]2[C@H]3[C@H](O)[C@H](O)CC(=NO[C@@H]4O[C@H](CO)[C@@H](O)[C@H](O)[C@H]4O)[C@@H]3CC[C@H]2C1=O`, for which the composite z-score in assay [1] was 0.0967; in [5], 0.652; in assay [7] it was -0.126; in [8], 0.111; in assay [9] it was 0.372; in [10] it was 0.0271. The composite z-score in assay [11] is 0.256; in [12], -0.193; in assay [13], -0.62; in [15] it was 0.305; in [16], 0.495; in [17], 0.586. For the same molecule, the composite z-score in [18] was 0.579; in assay [19] it was 0.393; in assay [20], 0.0868. For the same molecule, the z-score in [2] is 0.114 (inactive); in [3] it was 0.149 (inactive); in [4], -0.967 (inactive); in [6], 0.345 (inactive); in assay [14], 0.119 (inactive).

For the molecule `COC(=O)[C@@H]1CC[C@H](C)[C@@H](c2ccc(C)cc2)N1C(=O)c1ccc(C=NO[C@@H](C)c2cn([C@H](CO)Cc3ccccc3)nn2)cc1`, the composite z-score in assay [1] was 1.44; in assay [5], 1.57; in assay [7] it was -0.126; in assay [8] it was 1.19; in assay [9] it was 1.1; in assay [10] it was 0.24. The composite z-score in assay [11] is 1.03; in assay [12], -0.0212; in assay [13] it was -0.925; in assay [15], 1.09; in assay [16], 1.16; in [17] it was 0.797. Besides, the composite z-score was 1.17 in assay [18], 1.22 in assay [19] and -0.116 in assay [20]. Besides, the z-score in assay [2] is 0.76 (inactive); in assay [3] it was 0.249 (inactive); in assay [4], 1.25 (inactive); in assay [6] it was 1.35 (inactive); in assay [14] it was -0.746 (inactive).

As to `CCOC(=O)[C@H](CC(C)C)NC(=O)CCC1CC(OC(=O)NCc2cccc3ccccc23)CC2(CCCC(COC(=O)NCCOC)O2)O1` (stereo not given in full), the composite z-score in assay [1] is 1.5; in assay [5], 2.7; in [7], -0.0633; in assay [8], 0.607; in [9], 1.08; in assay [10], 0.0576. In addition, the composite z-score is 0.546 in assay [11]; -0.164 in [12]; -0.401 in [13]; 0.799 in assay [15]; 1.3 in assay [16]; 0.412 in assay [17]. Also, the values for the composite z-score in [18], in [19] and in assay [20] were 1.17, 0.358 and -0.0748, respectively. The z-score in [2] is -1.43 (inactive); in assay [3], -0.837 (inactive); in assay [4], -1.09 (inactive); in [6], -0.157 (inactive); in assay [14], -1.8 (inactive).

Turning to `CCOC(=O)[C@H](Cc1ccccc1)NC(=O)CCC1CC(OC(=O)NCCc2ccc(F)cc2)CC2(CCCC(COC(=O)NCCc3ccccc3OC)O2)O1` (stereo not given in full), the composite z-score in assay [1] was 1.4; in assay [5], 2.18; in assay [7], -0.157; in assay [8] it was 0.955; in assay [9], 1.13; in assay [10], 0.0846. Also, the composite z-score in [11] was 1.14; in assay [12], -0.275; in assay [13], -0.556; in assay [15] it was 1.06; in assay [16] it was 1.28; in [17], 0.42. Moreover, the composite z-score in [18] was 0.857; in [19], 0.782; in [20], -0.314. The z-score in [2] was -0.053 (inactive); in assay [3], 0.932 (inactive); in [4], 0.785 (inactive); in assay [6], -0.715 (inactive); in assay [14] it was -0.0644 (inactive).
